# Data reported in PubChem BioAssay (NCI).
# Compounds without any hit were thinned out: in the full panel of roughly 83,000, 20% have a hit.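 Cell lines were cultured in 96-well plates, exposed to a single compound concentration, and assessed for percent growth 48 hours later.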 A number with no mark means an inactive call. The source made the active and inactive calls. The calls were made as follows: active = growth percent below 10; inactive = the rest.
# How the values were obtained:
# Assay in all cases: NCI-60 one-dose screen, 48 h (100 = growth as untreated, 0 = no growth, -100 = all killed)
# NCI-H226 lung = settings: 10 µM
# NCI-H322M lung = settings: 10 µM unless noted
# HOP-62 NSCLC = settings: 10 µM unless noted
# NCI-H460 lung = settings: 10 µM unless noted
# HOP-92 NSCLC = settings: 10 µM unless noted
# A549/ATCC NSCLC = settings: 10 µM unless noted
# 786-0 renal = settings: 10 µM unless noted
# COLO 205 colon = settings: 10 µM unless noted
# NCI-H522 lung = settings: 10 µM
Compound,growth (NCI-H226 lung),growth (NCI-H322M lung),growth (HOP-62 NSCLC),growth (NCI-H460 lung),growth (HOP-92 NSCLC),growth (A549/ATCC NSCLC),growth (786-0 renal),growth (COLO 205 colon),growth (NCI-H522 lung)
COc1ccc(-c2nc3sccn3c2/C=C/C(=O)c2cc(OC)c(OC)c(OC)c2)cc1OC,64.9%,57.9%,36.9%,6.91% (active),0.346% (active),54.4%,27.7%,29.6%,
Cn1c2ccc(Cl)cc2c2nn(C(=O)c3ccccc3)c(=O)nc21,93.7%,106%,101%,105%,,113%,113%,123%,
FCOC(C(F)(F)F)C(F)(F)F,106%,97.5%,114%,,120%,99.1%,97.7%,117%,96.6%
CCCCCCCCCCCCCCCC[N+]1(C)CCOCC1,48.4%,37.1%,,4.21% (active),-15.3% (active),24.3%,5.35% (active),-92.3% (active),-24.8% (active)
Cc1nc(NC(=O)COc2cccc(/C=C3\COc4ccccc4C3=O)c2)sc1C,83.2%,58.6%,71.9%,9.93% (active),-20.3% (active),30.1%,72.1%,16.6%,
Cc1nc(NN)c([N+](=O)[O-])c(NN)n1,106%,110%,110%,103%,102%,100%,104%,118%,
NC1=NC(c2ccccc2OS(=O)(=O)c2ccc(Br)cc2)n2c(nc3ccccc32)N1 (stereo not given),102%,101%,75.2%,,-1.3% (active),95.9%,,91.8%,82%
COc1cc(C2=NN(c3ccc(S(N)(=O)=O)cc3)C(c3ccc(Cl)cc3)C2)cc(OC)c1OC (stereo not given),55.6%,66.9%,60.6%,25.8%,23.3%,26.2%,66.5%,48.5%,
COc1ccc(NC(=O)COc2ccccc2)c(C(N)=O)c1,71.6%,59.3%,20.3%,11.2%,,24.8%,35.2%,-12.1% (active),
Cn1c2ccccc2c2nn(C(=O)c3ccccc3)c(=O)nc21,96.2%,99.6%,115%,,,116%,107%,118%,99%
CSC1=CC(=O)c2ccccc2C1=O,89.2%,107%,,95.6%,-29% (active),99.1%,106%,101%,18.5%
COc1ccc(C2CC(c3cc(OC)c(OC)c(OC)c3)=NN2c2ccc(S(N)(=O)=O)cc2)cc1 (stereo not given),61.9%,67.6%,67.3%,,27.8%,44.5%,66.6%,75.6%,66.9%
CN1CCn2c(c(Sc3ccc(C(=O)NO)cc3)c3ccccc32)C1=O,-8.32% (active),53%,21.3%,20.4%,,62%,39.8%,1.64% (active),-97.3% (active)
O=C(Nc1ccccc1O)c1ccc(NS(=O)(=O)c2cccc3cccnc23)cc1,50.3%,48.3%,38.3%,40.2%,,51.1%,71.9%,47.8%,37.7%
CCCCNNC(=O)c1ccc(Br)cc1,62.5%,59.3%,55.5%,,,57.6%,79%,46.1%,
CCSc1nnc2c3cc(Br)ccc3n(C)c2n1,93.6%,101%,82.7%,102%,,102%,102%,102%,99.5%
NC(=O)c1cc(I)ccc1NC(=O)COc1ccccc1,64.2%,48.3%,21.7%,6.3% (active),,18.3%,33.7%,12.2%,0.734% (active)

Compound,growth (NCI-H226 lung),growth (NCI-H322M lung),growth (HOP-62 NSCLC),growth (NCI-H460 lung),growth (HOP-92 NSCLC),growth (A549/ATCC NSCLC),growth (786-0 renal),growth (COLO 205 colon),growth (NCI-H522 lung)
COc1ccc(/C=C2\CN(Cc3cn(CCCNc4ccnc5cc(Cl)ccc45)nn3)C/C(=C\c3ccc(OC)cc3)C2=O)cc1,96.7%,80.1%,63.6%,86.3%,53.8%,65.7%,76.3%,81.6%,
Cc1nc2cc(Nc3nc(NCCN)nc(Nc4ccc(F)cc4)n3)ccc2n1Cc1ccccc1,95.4%,99.7%,79.1%,82.6%,48.5%,83.9%,82.4%,82%,
NC(=O)c1cc(I)ccc1NC(=O)COc1ccc(Cl)cc1Cl,103%,98.5%,87.2%,103%,,90.4%,89.9%,101%,75.7%
Cc1ccc(S(=O)(=O)N(c2ccc(Cl)cc2)c2ccc(Br)cc2C(=O)O)cc1,97.7%,114%,105%,107%,,105%,114%,116%,102%
Cn1c2ccccc2c2nn(Cc3ccccc3)c(=O)nc21,86.6%,113%,94.2%,102%,,105%,108%,119%,103%
O=[N+]([O-])c1ccc(C=C2C(Cl)=C(Cl)C(Cl)=C2Cl)cc1,62.7%,121%,78.3%,90.6%,,92.1%,19.8%,54%,46.1%
Clc1ccc(C2=NN(c3ccccc3)[C@H](c3cn(-c4ccccc4)nc3-c3ccccc3)C2)cc1,96.1%,101%,108%,108%,,97.8%,103%,114%,91.5%
COC(=O)c1ccc(C(=O)Nc2ccccc2N)cc1,73.9%,66.5%,95%,63.3%,,94.7%,80.8%,106%,75.1%
COc1cc(/C=C/c2cc(/C=C/c3ccc(O)c(OC)c3)n(-c3ccccc3)n2)ccc1O,-8.19% (active),-3.64% (active),-67.7% (active),0.0675% (active),,8.4% (active),-76.7% (active),-84.1% (active),-30.2% (active)
CC(=O)N(CC(O)CO)c1c(I)c(C(=O)NCCO)c(I)c(C(=O)NCC(O)CO)c1I (stereo not given),98.7%,93%,99.2%,111%,,100%,91%,105%,97.8%
COc1ccc2c(c1)c(=O)oc1c(C)c(OCC(C)=O)ccc12,104%,105%,118%,103%,,85.1%,101%,128%,
FC(F)(F)c1cc(CNc2nc(Cl)ncc2Br)cc(C(F)(F)F)c1,93.9%,,90.5%,95.6%,71%,83%,84.6%,103%,62.3%
Cc1nn(-c2ccccc2)c2nc3nc4c(c(N)c3c(-c3ccc(Cl)cc3)c12)CCC4,94.1%,,101%,72.7%,80.4%,84.8%,74%,67%,102%
Cc1nc2cc(Nc3nc(Cl)nc(Nc4ccc(F)cc4)n3)ccc2n1Cc1ccccc1,80.5%,,88.4%,88%,50.7%,86.7%,33%,109%,-69.8% (active)
Cn1c(=O)c(S(=O)(=O)c2ccccc2)cc2ccc3c(cnn3-c3ccc(Cl)cc3)c21,55.6%,,87.3%,80.7%,39.8%,65.5%,51.3%,100%,-18.9% (active)
Cc1ccc(N(CSc2ccc(Cl)cc2)CSc2ccc(Cl)cc2)cc1,71.9%,64.1%,,14.3%,56.8%,28.5%,51.5%,118%,39.3%
O=C1/C(=C/c2ccc(Cl)cc2)CN(Cc2cn(CCCNc3ccnc4cc(Cl)ccc34)nn2)C/C1=C\c1ccc(Cl)cc1,-81.4% (active),-28.9% (active),,-67.6% (active),-65.3% (active),-62.9% (active),-74.4% (active),-61.3% (active),-92.8% (active)
